Results filed as inconclusive are left out. Calls of active or inactive are those of the source. Unless noted, calls come from the whole dose curve; as a rule, active = well fitted curve in the direction sought with a large enough effect in the repeat runs; inconclusive = weak or mixed curves; inactive = no such curve, though single readings can be large; an effect the other way counts as inactive or inconclusive.
Legend:
[1] = qHTS assay to identify small molecule HDAC inhibitors (AID 1259364);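 note: wild-type HCT-116 cells with endogenous class I/II HDAC activity; top concentration of the series differs between compounds; nearly all actives have a fitted effect of over 45% in size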
In short: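 Quantitative high-throughput format: overnight-seeded HCT-116 cells got compounds for 2 hr at 37C; HDAC-Glo I/II reagent added, 30 min RT, luminescence measured.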

[2] = qHTS assay to identify small molecule HDAC inhibitors - cell viability counter screen (AID 1259365); note: series mostly up to about 92 µM; nearly all actives have a fitted effect of over 50% in size
In short: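 To flag cytotoxic hits, 1,500 wild-type HCT-116 cells per well, plated the day before, receive test compounds for 2hr at 37 C before CellTiter-Glo reagent and a luminescence read.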

[3] = qHTS assay to identify small molecule agonists of the sonic hedgehog signaling (Shh) pathway - cell viability counter screen (AID 1259366); note: nearly all actives have a fitted effect of over 50% in size
In short: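 Fluorescence from CellTiter-Fluor reports live cells in this counter screen. NIH/3T3-derived Gli1-Luc reporter cells receive test compounds for 24hr at 37C; reagent goes in at 23hr.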

[4] = qHTS assay to identify small molecule antagonists of the sonic hedgehog signaling (Shh) pathway - cell viability counter screen (AID 1259367); note: nearly all actives have a fitted effect of over 55% in size
In short: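 CellTiter-Fluor signal in conditioned medium-stimulated 3T3 Gli1-Luc cells, 23 hr compound exposure, 37C.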

[5] = qHTS assay to identify small molecule agonists of the sonic hedgehog signaling (Shh) pathway (AID 1259368; calls by dose curve;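 note: NIH/3T3-derived 3T3Gli1-Luc cells carrying a stable Gli1-driven firefly luciferase reporter; series mostly up to about 92 µM; nearly all actives have a fitted effect of over 15% in size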)
In short: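 Quantitative high-throughput format using a Gli1-driven firefly luciferase reporter line derived from NIH/3T3 cells. After a 24 hr compound treatment at 37 C and 5% CO2, luminescence reported Gli1 response element activity.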

[6] = qHTS assay to identify small molecule antagonists of the sonic hedgehog signaling (Shh) pathway (AID 1259369; calls by dose curve; note: nearly all actives have a fitted effect of over 45% in size)
In short: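 Stable Gli1-Luc reporter NIH/3T3 clone; quantitative HTS in stimulated mode with conditioned medium. Luminescence measured after 24hr compound treatment at 37 C.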

[7] = qHTS assay to identify small molecule agonists of the estrogen receptor beta (ER-beta) signaling pathway - cell viability counter screen (AID 1259380); note: nearly all actives have a fitted effect of over 30% in size
In short: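 Steps: plate ER-beta-UAS-bla HEK293T cells, rest 6 hr; add compounds in DMSO; incubate 16 hr at 37C, 5% CO2; add FRET substrate 2 hr; add CellTiter-Glo, wait 30 min at room temperature; read luminescence.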

[8] = qHTS assay to identify small molecule agonists or antagonists of the thyroid stimulating hormone receptor (TSHR) signaling pathway - wild type cell line counter screen (AID 1259384; calls by dose curve)
In short: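 Counter screen in untransfected Hek293: compounds (15-point titration, triplicate) plus phosphodiesterase inhibitor Ro20-1724 added after 18 h plating; 30 min RT. Intracellular cAMP via competitive d2/cryptate immunoassay, 1 h incubation.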

[9] = target: Thyrotropin receptor (Homo sapiens) (UniProt P16473); test: qHTS assay to identify small molecule antagonists of the thyroid stimulating hormone receptor (TSHR) signaling pathway (AID 1259385; calls by dose curve; note: nearly all actives have a fitted effect of over 20% in size)
In short: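 Antagonist mode: compound-treated TSHR-expressing HEK293 cells were stimulated with 1.5 ng/mL TSH (final) in presence of Ro20-1724 for 30 min at RT. HTRF cAMP detection after 1 h; each compound tested at 15 concentrations, triplicate.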

[10] = qHTS assay to identify small molecule agonists of the estrogen receptor alpha (ER-alpha) signaling pathway in the presence of an antagonist - cell viability counter screen (AID 1259386);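 note: series mostly up to about 92 µM; cells exposed to compounds for 22 h at 37 °C before the viability read; nearly all actives have a fitted effect of over 30% in size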
In short: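 In this counter screen, compound effects on VM7Luc4E2 viability were tested in the presence of the antagonist ICI-182,780 at 10.0nM final. Compounds were dosed at 15 concentrations, exposure lasted 22hr, and the CellTiter-Fluor signal was read.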

[11] = target: Progesterone receptor (Homo sapiens) (UniProt P06401); test: qHTS assay to identify small molecule agonists of the progesterone receptor (PR) signaling pathway (AID 1346784; calls by dose curve; note: nearly all actives have a fitted effect of over 30% in size)
In short: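 Seed PR-UAS-bla HEK 293T cells (2% charcoal-stripped FBS), incubate 6 hr at 37C; add compounds in DMSO, 16 hr at 37C; add LiveBLAzer B/G substrate, 2 hr RT; read fluorescence intensity.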

[12] = target: Progesterone receptor (Homo sapiens) (UniProt P06401); test: qHTS assay to identify small molecule antagonists of the progesterone receptor (PR) signaling pathway (AID 1346795; active = well fitted inhibition curve with a large enough effect in the signal ratio in the repeat runs, not every such curve was filed as active; the % refers to the signal ratio)
In short: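 Screening used a GripTite HEK293T line with PR-responsive UAS-beta-lactamase. Cells were challenged with compound in the presence of 1 nM R5020 final for 16 hr at 37C; B/G FRET substrate, 2 hr room temperature, fluorescence.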

[13] = qHTS assay to identify small molecule antagonists of the progesterone receptor (PR) signaling pathway - cell viability counter screen (AID 1346798); note: series mostly up to about 92 µM; nearly all actives have a fitted effect of over 50% in size
In short: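 Measures cytotoxicity in parallel with the PR antagonist reporter read: HEK293T PR-UAS-bla cells get compound and R5020 for 16 hr, and remaining viable cells are quantified by CellTiter-Glo luminescence.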

[14] = qHTS assay to identify small molecule agonists of the progesterone receptor (PR) signaling pathway - cell viability counter screen (AID 1346799; calls by dose curve; note: nearly all actives have a fitted effect of over 45% in size)
In short: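 Using the same plates as the PR reporter screen, HEK293T PR-UAS-bla cells received compounds for 16 hr at 37C and were then lysed with CellTiter-Glo; luminescence was read 30 min later at room temperature.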

[15] = qHTS assay to identify small molecule antagonists of the TGF-beta/Smad signaling pathway - cell viability counter screen (AID 1346824); note: nearly all actives have a fitted effect of over 50% in size
In short: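 Cytotoxicity counter-screen run in the same wells as the beta-lactamase Smad reporter read: CellTiter-Glo luminescence after 30 min at room temperature. HEK 293T SBE-bla cells had 5 hr compound exposure at 37 C with TGF-beta1 (0.25 ng/mL stock).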

[16] = target: Estrogen receptor beta (Homo sapiens) (UniProt Q92731); test: qHTS assay to identify small molecule agonists of the estrogen receptor beta (ER-beta) signaling pathway (AID 1259377; active = well fitted activation curve with a large enough effect in the signal ratio in the repeat runs, not every such curve was filed as active; the % refers to the signal ratio)
In short: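 Screening used GripTite ER-beta-UAS-bla cells held in 2% charcoal-stripped FBS medium. After overnight (16 hr) compound incubation at 37C, beta-lactamase activity was detected with a FRET substrate by fluorescence.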

[17] = target: Estrogen receptor beta (Homo sapiens) (UniProt Q92731); test: qHTS assay to identify small molecule antagonists of the estrogen receptor beta (ER-beta) signaling pathway (AID 1259378; active = well fitted inhibition curve with a large enough effect in the signal ratio in the repeat runs, not every such curve was filed as active; the % refers to the signal ratio)
In short: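 Antagonist mode: compounds added to beta-lactamase reporter HEK293T ER-beta-UAS cells stimulated with E2 (1nM final), 16 hr at 37C. LiveBLAzer B/G FRET substrate, 2 hours room temperature, fluorescence read-out.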

[18] = qHTS assay to identify small molecule agonists of the androgen receptor (AR) signaling pathway in the presence of an antagonist - cell viability counter screen (AID 1259379);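 note: MDA-kb2 human breast cancer cells carrying an MMTV luciferase reporter; series mostly up to about 92 µM; nearly all actives have a fitted effect of over 25% in size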
In short: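 Nilutamide-containing (3.0uM final) MDA-kb2 cultures, 3,000 cells/well, were treated with compounds across 15 concentrations. After 16 hr at 37C with no CO2, cell viability was determined by CellTiter-Fluor fluorescence in the luciferase assay wells.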

[19] = qHTS assay to identify small molecule antagonists of the estrogen receptor beta (ER-beta) signaling pathway - cell viability counter screen (AID 1259382);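 note: HEK293T cells carrying ER-beta-UAS-bla reporter stimulated with estradiol; series mostly up to about 92 µM; nearly all actives have a fitted effect of over 55% in size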
In short: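 Viability is scored by CellTiter-Glo luminescence (30 min, room temperature) in ER-beta-UAS-bla HEK293T wells already read for reporter fluorescence. Compound exposure lasts 16 hr at 37C alongside 1nM 17-beta-estradiol in charcoal-stripped serum medium.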

[20] = target: Estrogen receptor (Homo sapiens) (UniProt P03372); test: qHTS assay to identify small molecule agonists of the estrogen receptor alpha (ER-alpha) signaling pathway in the presence of an antagonist (AID 1259383; calls by dose curve; note: top concentration of the series differs between compounds; nearly all actives have a fitted effect of over 15% in size)
In short: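 Readout was ERE-driven luciferase luminescence in VM7Luc4E2 cells, which express full-length ER-alpha endogenously. Compounds were tested at 15 concentrations for 22hr alongside 10.0nM ICI-182,780 (final concentration).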

Measured: Potency

Chain of Thyrotropin receptor (Homo sapiens) (P16473 whole entry, looked up): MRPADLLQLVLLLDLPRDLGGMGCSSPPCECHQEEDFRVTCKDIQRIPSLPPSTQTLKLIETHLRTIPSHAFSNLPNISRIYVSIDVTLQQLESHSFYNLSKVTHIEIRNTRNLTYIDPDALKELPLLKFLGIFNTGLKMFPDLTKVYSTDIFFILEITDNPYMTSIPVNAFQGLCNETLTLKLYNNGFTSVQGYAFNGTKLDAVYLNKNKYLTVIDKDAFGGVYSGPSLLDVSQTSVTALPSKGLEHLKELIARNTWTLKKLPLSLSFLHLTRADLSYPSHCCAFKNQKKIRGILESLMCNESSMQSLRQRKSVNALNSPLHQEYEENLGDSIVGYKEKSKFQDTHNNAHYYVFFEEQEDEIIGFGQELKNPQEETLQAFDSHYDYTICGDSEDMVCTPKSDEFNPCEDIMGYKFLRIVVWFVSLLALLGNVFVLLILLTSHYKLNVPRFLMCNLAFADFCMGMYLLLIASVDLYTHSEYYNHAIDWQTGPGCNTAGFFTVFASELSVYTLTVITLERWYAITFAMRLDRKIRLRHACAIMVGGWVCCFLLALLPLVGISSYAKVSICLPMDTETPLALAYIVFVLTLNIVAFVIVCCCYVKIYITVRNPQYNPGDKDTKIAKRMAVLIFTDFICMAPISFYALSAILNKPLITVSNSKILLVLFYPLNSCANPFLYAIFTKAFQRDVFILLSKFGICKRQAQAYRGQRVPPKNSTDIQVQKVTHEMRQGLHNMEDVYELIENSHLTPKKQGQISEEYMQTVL
Chain of Progesterone receptor (Homo sapiens) (P06401 whole entry, looked up): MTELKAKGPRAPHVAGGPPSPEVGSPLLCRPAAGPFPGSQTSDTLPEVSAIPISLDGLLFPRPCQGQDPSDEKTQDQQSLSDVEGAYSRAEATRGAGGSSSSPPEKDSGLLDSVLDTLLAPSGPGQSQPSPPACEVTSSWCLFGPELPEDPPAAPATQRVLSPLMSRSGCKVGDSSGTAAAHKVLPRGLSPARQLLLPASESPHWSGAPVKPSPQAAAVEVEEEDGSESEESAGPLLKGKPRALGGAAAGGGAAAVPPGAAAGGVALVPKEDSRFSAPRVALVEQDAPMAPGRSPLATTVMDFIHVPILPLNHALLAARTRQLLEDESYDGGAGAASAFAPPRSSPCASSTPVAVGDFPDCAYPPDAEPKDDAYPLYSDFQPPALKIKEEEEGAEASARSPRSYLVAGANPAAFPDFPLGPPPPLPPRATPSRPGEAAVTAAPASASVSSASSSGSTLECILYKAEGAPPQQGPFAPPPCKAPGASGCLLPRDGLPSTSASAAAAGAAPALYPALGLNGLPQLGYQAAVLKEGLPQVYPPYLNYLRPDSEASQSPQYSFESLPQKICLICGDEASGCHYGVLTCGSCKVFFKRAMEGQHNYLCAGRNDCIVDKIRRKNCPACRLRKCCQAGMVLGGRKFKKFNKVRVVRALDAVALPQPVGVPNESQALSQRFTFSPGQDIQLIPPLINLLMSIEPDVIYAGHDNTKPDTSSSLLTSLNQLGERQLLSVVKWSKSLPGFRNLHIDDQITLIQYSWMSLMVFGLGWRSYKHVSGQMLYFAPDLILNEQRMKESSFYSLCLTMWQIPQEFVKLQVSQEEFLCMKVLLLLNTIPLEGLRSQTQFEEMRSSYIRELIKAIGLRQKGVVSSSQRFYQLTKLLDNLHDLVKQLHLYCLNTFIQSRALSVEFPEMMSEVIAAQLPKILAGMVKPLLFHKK
Chain of Estrogen receptor beta (Homo sapiens) (Q92731 whole entry, looked up): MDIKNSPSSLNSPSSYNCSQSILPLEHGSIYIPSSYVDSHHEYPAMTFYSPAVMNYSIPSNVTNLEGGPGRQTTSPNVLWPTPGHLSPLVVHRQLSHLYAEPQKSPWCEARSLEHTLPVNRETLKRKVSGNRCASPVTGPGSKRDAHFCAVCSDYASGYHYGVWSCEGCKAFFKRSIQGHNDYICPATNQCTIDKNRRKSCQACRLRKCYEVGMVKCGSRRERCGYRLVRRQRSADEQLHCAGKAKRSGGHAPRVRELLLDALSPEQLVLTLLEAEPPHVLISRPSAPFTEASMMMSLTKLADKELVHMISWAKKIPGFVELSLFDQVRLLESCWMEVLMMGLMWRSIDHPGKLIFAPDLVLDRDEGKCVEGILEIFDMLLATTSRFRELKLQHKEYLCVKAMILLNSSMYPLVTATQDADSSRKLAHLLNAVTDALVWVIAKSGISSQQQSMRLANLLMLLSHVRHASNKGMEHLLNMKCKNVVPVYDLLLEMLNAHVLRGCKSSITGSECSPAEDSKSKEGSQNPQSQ
Chain of Estrogen receptor (Homo sapiens) (P03372 whole entry, looked up): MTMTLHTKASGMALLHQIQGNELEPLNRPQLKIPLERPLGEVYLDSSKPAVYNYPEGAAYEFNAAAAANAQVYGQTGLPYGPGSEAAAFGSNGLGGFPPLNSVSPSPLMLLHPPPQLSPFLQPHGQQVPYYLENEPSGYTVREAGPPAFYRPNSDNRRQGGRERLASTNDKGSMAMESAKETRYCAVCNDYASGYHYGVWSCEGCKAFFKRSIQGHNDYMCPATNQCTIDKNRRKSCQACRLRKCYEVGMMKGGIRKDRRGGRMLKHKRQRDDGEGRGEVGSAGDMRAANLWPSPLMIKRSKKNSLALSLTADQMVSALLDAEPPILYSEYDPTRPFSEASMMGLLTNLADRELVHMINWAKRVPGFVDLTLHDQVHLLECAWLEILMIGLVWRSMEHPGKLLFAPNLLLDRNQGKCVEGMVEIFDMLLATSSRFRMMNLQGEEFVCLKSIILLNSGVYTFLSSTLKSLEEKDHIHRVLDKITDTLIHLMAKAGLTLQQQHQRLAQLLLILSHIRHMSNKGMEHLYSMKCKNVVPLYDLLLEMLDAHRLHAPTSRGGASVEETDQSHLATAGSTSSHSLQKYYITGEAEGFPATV

CCCCCCCCCCCCCCCC(=O)NCCO
inactive: [1] | [2] | [3] | [4] | [5] | [6] | [7] | [8] | [9] | [10] | [11] | [12] | [13] | [14] | [15]

COc1ccc(/C=N/NC(=O)c2ccncc2)cc1OC
inactive: [1] | [2] | [3] | [4] | [5] | [16] | [17] | [18] | [7] | [19] | [20] | [8] | [9] | [10] | [11] | [12] | [14] | [15]

COc1cc2c(Nc3ccc(Br)cc3F)ncnc2cc1OCC1CCN(C)CC1
inactive: [1] | [2] | [3] | [4] | [6] | [16] | [17] | [18] | [7] | [19] | [20] | [10] | [11] | [12] | [13] | [14] | [15]

O=c1[nH]c(=O)c2ccccc2o1
inactive: [1] | [2] | [3] | [4] | [5] | [16] | [18] | [7] | [19] | [8] | [9] | [10] | [11] | [12] | [13] | [14] | [15]

Reference: PubChem BioAssay (Tox21)
